AmpC inh no detg = blocks E. coli AmpC beta-lactamase in detergent-free assay | AmpC nitrocefin hydrolysis, absorbance 480 nm, 0.0001% Triton | AID 485341 | P00811 | 330,000 tested, 0.52% active | Potency, µM (top dose mostly 57.1 µM), usual class: inhibitors; note: nearly all actives have a fitted effect of over 20% in size
Target sequence (P00811 whole entry, looked up): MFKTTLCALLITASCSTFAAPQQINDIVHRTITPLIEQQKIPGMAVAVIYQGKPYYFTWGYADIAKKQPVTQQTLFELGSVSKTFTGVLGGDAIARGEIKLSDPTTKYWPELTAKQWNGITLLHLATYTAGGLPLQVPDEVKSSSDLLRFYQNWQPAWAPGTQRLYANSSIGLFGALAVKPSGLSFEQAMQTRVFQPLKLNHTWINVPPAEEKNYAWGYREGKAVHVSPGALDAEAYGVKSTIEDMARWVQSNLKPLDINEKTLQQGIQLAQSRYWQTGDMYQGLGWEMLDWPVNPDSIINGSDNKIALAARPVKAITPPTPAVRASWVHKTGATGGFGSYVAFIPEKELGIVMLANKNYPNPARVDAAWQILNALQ
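20 mM phosphate pH 7.0 + 0.01% (detergent screen) or 0.0001% Triton X-100; 5.3 nM AmpC reagent; cpd preinc 15 min RT; nitrocefin (800 uM stock) to start; A480 q20 s × 4 min; Activity was normalised to no-enzyme and no-compound control wells.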
NS1 function inh = inhibitors of influenza NS1 protein function; Potency, µM (series often up to 46.1 µM); 270,000 tested, 0.4% active; AID 2326; calls by dose curve; note: actives are rising curves; nearly all actives have a fitted effect of over 50% in size
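Recovery from NS1-induced slow growth read by OD600 in budding yeast switched to galactose assay medium (pH 6.0, -URA) at 1:100 dilution. Compound 23 nl per well; the matching strain lacking NS1 serves as control.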
AmpC detergent = AmpC beta-lactamase inhibition with detergent present | P00811 | AmpC hydrolysis of nitrocefin, absorbance 480 nm, 0.01% Triton | Potency, µM (top dose mostly 114 µM), most hits filed as inhibitors | 370,000 tested, 0.041% active | AID 485294; note: nearly all actives have a fitted effect of over 25% in size
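AmpC (5.3 nM in the dispensed reagent) in 20 mM phosphate pH 7.0 with 0.01% (detergent screen) or 0.0001% Triton X-100 was preincubated with compounds for 15 min at room temperature. Nitrocefin was then added from an 800 uM solution, and hydrolysis was followed at 480 nm.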
Cycloheximide cs = affects cycloheximide protein synthesis inhibition readout, counter-screen. cell reporter, cycloheximide protein synthesis inhibition counterscreen. max response, %. 300,000 tested, 12% active; in the data active = max response mostly above about 13%, no sharp cut-off; inactive = mostly below about 14%; note: read at 38.3 µM for the half of the compounds with a filed dose
Shiga inhibitor = Shiga toxin inhibition; Vero cells, Shiga toxin protein synthesis inhibition reporter; inhibition, % at 38.7 µM; 290,000 tested, 9.2% active; AID 2315; in the data active = inhibition mostly above about 28%, no sharp cut-off; inactive = mostly below about 43%
Large screens that a line does not name were inactive. Shown is part of a subset that was picked to be rich in hits. Unless noted, calls come from the whole dose curve; as a rule, active = well fitted curve in the direction sought with a large enough effect; inconclusive = small, poorly fitted or top-dose-only effect, or another doubt; inactive = no such curve, though single readings can be large; an effect the other way counts as inactive or inconclusive.

CS(=O)(=O)c1ccc(C(=O)OCC(=O)N2CCCc3ccccc32)cc1	none (no result: NS1 function inh, Cycloheximide cs, Shiga inhibitor)
C/C(=N\NC(N)=S)c1ccccc1	none
CC1(C)Cc2c(cnn2-c2ccc(F)cc2)C(NC(=O)Cn2cncn2)C1 (stereo not drawn)	none
COc1ccc(Cl)cc1C(=O)NC1=NCCS1	AmpC detergent inconclusive, Cycloheximide cs 16
NS(=O)(=O)c1ccc(NC(=O)c2ccc3c(c2)CCCC3)cc1	Cycloheximide cs 48.0
COc1ccc(OC)c(/C=N/N=C(\N)c2nonc2N)c1	Cycloheximide cs 38.0, Shiga inhibitor 59.1
Cc1cc(NC(=O)Nc2ccccc2Cl)no1	Cycloheximide cs 27.0, Shiga inhibitor 63.7
C/C=C/c1ccc(OCCSc2nc(C)cc(=O)[nH]2)c(OC)c1	AmpC detergent inconclusive, Cycloheximide cs 23.7, Shiga inhibitor 77.0
CS(=O)(=O)N1N=C(c2cccs2)CC1c1ccccc1 (stereo not drawn)	Cycloheximide cs 13
NC(=O)C/C=C\CC(N)=O	none (no result: AmpC inh no detg, AmpC detergent, Cycloheximide cs, Shiga inhibitor)
CCc1ccc(-c2nc(CN3CCCC(C(=O)NCc4ccc(C)cc4)C3)c(C)o2)cc1 (stereo not drawn)	none (no result: AmpC inh no detg, NS1 function inh, Cycloheximide cs, Shiga inhibitor)
COc1ccc2c(c1)c1c(c(=O)n(Cc3ccccc3)c(=O)n1Cc1ccccc1Cl)n2C	none (no result: AmpC inh no detg, NS1 function inh, Cycloheximide cs, Shiga inhibitor)
COc1ccc(NC(=O)CSCc2cc(=O)c3cc(C)ccc3[nH]2)cc1	none (no result: AmpC inh no detg, NS1 function inh, Cycloheximide cs, Shiga inhibitor)
CCCNC(=O)[C@H](Cc1c[nH]c2ccccc12)NC(=O)c1ccccc1Cl	Cycloheximide cs 25.4
CC1(C)C(=O)N(CC(=O)Nc2ccc(Br)cc2F)c2ccccc21	none (no result: AmpC inh no detg, NS1 function inh, Cycloheximide cs, Shiga inhibitor)
COc1cc(NC(=O)Cn2c(=O)n(Cc3ccccc3Cl)c(=O)c3cc(OC)c(OC)cc32)cc(OC)c1	none (no result: AmpC inh no detg, NS1 function inh, Cycloheximide cs, Shiga inhibitor)
N#Cc1cn(CCOc2ccccc2F)c2ccccc12	Cycloheximide cs 18
Cc1ccc(C)c(C(=O)COc2ncnc3ccccc23)c1	Shiga inhibitor 70 (no result: NS1 function inh)
CCOC(=O)N1CCN(S(=O)(=O)c2c(C)nc3scc(C)n3c2=O)CC1	none
C/C(=N\NC(=O)c1ccc(N(C)C)cc1)c1cccnc1	AmpC detergent inconclusive, Cycloheximide cs 23.2
COc1ccc(C(=O)/C=C/Nc2ccc(S(=O)(=O)Nc3onc(C)c3C)cc2)cc1	Cycloheximide cs 44, Shiga inhibitor 77
COC(=O)C(C)NC(=O)c1ccc(C(C)(C)C)cc1 (stereo not drawn)	Cycloheximide cs 31, Shiga inhibitor 77
CCOC(=O)N/N=C/C=C/c1ccccc1	AmpC detergent inconclusive, Cycloheximide cs 61, Shiga inhibitor 60
O=C(COc1cccc(NC(=O)c2ccco2)c1)c1ccc(F)cc1	Cycloheximide cs 15, Shiga inhibitor 25
O=C(CSc1nc2ccccc2c(=O)n1Cc1ccco1)c1ccccc1	Cycloheximide cs 24
CC(=O)Nc1nnc(COc2ccccc2)s1	Cycloheximide cs 21.4, Shiga inhibitor 55.2
COc1cc(-c2nnc(SCC(=O)c3cc(C)n(CC4CCCO4)c3C)o2)cc(OC)c1OC (stereo not drawn)	Cycloheximide cs 64, Shiga inhibitor active
Cc1cc(N)c(-n2cc3c(=O)n(C)c(=O)n(C)c3c2)cc1C	NS1 function inh inconclusive, Cycloheximide cs 40
CCOC(=O)c1ccc(-c2ccc3c(c2)CCC3)nc1C	Cycloheximide cs 29, Shiga inhibitor 93
CS(=O)(=O)NCc1csc(-c2ccccc2)n1	AmpC detergent inconclusive
CCc1ccc2c(c1)c(=O)c(C(=O)c1ccc(C)cc1)cn2CC(=O)Nc1ccc2c(c1)OCCO2	none (no result: AmpC inh no detg, NS1 function inh, Cycloheximide cs, Shiga inhibitor)
CCc1cccc(C)c1NC(=O)COC(=O)c1c2c(nc3ccccc13)/C(=C\c1cccs1)CCC2	none
Nc1nonc1-n1nnc(C(=O)N/N=C/c2ccc(OCc3ccccc3)cc2)c1COc1ccc(F)cc1	none
Cc1ccsc1/C=N/Nc1cccc(C(=O)O)c1	Cycloheximide cs 55.9, Shiga inhibitor 118.2 (no result: NS1 function inh)
CC1CCN(CCCNC(=O)c2ccc3c(Cl)c4c(nc3c2)CCCC4)CC1	none
O=C1C(Nc2cccc(O)c2)=C(N2CCCCC2)C(=O)c2ccccc21	AmpC detergent inconclusive, Cycloheximide cs 35, Shiga inhibitor 51
COc1ccc(NC(=O)c2cc(-c3cccs3)on2)cc1OC	Cycloheximide cs 24.2
CCOC(=O)C1=C(COC(=O)COc2ccc(Br)cc2)NC(=O)NC1C (stereo not drawn)	none (no result: NS1 function inh, Cycloheximide cs, Shiga inhibitor)
COc1cc(OC)cc(-c2nnc(SCc3cccnc3)o2)c1	Cycloheximide cs 17.0
CO/N=C/c1ccc(Oc2ccc(C)cc2)c([N+](=O)[O-])c1	Cycloheximide cs 43 (no result: NS1 function inh)
Cc1cc(C)c(C#N)c(SCc2cn3ccccc3n2)n1	NS1 function inh inconclusive, Cycloheximide cs 15.0
C/C(=N\NC(=O)c1ccn(C)n1)c1ccc(NC(=O)c2cccc(F)c2)cc1	Cycloheximide cs 58, Shiga inhibitor 170
Cc1ccc(C(=O)Sc2cccccc2=O)cc1	Cycloheximide cs 78, Shiga inhibitor 135
CCOc1ccccc1/C=N/Nc1ccccc1[N+](=O)[O-]	none
COc1ccc(S(=O)(=O)NCC(c2ccc(N(C)C)cc2)N2CCOCC2)cc1 (stereo not drawn)	none (no result: AmpC inh no detg, NS1 function inh, Cycloheximide cs, Shiga inhibitor)
COc1ccc(Cl)cc1NC(=O)N1CCN(Cc2cc(=O)n3nc(-c4ccccc4)sc3n2)CC1	none (no result: AmpC inh no detg, NS1 function inh, Cycloheximide cs, Shiga inhibitor)
COc1cc2c(C(=O)N3CCN(c4cccc(Cl)c4)CC3)cn(CC(C)C)c(=O)c2cc1OC	NS1 function inh inconclusive
COc1cc(CN(C(=O)c2cc3ccccc3oc2=O)C2CCS(=O)(=O)C2)cc(OC)c1OC (stereo not drawn)	Cycloheximide cs 28
Cc1ccc(-c2cc(C(=O)N3CCCc4ccccc43)no2)cc1	Cycloheximide cs 30.9, Shiga inhibitor 97.6
COc1ccc2[nH]c(C(=O)N3CCN(Cc4ccccc4)CC3)cc2c1OC	none
c1ccc(CCCNc2ncnc3nc[nH]c23)cc1	Cycloheximide cs 27
O=C(Nc1ccc(N2CCCCC2)cc1)c1ccc(F)cc1	AmpC detergent inconclusive, Cycloheximide cs 52, Shiga inhibitor 77
COC(=O)N/N=C/c1cn(CCOc2ccccc2)c2ccccc12	Cycloheximide cs 46, Shiga inhibitor 78
COc1cc(NC(=O)N(Cc2ccco2)C2CCN(C(C)=O)CC2)cc(OC)c1OC	none (no result: AmpC inh no detg, NS1 function inh, Cycloheximide cs, Shiga inhibitor)
CC1=C(C(=O)NCc2ccccc2C)C2(CCCCCC2)OC1=O	none (no result: AmpC inh no detg, NS1 function inh, Cycloheximide cs, Shiga inhibitor)
Cc1ccc(NC2=C(N3CCCCC3)C(=O)c3ccccc3C2=O)cc1	Cycloheximide cs 50, Shiga inhibitor 107
COc1ccc(OC)c2sc(N3CCN(c4ccccc4)CC3)nc12	none (no result: AmpC inh no detg, AmpC detergent, Cycloheximide cs, Shiga inhibitor)
COc1ccccc1-c1nnc(-c2ccc(N3CCOCC3)cc2)o1	Cycloheximide cs 35, Shiga inhibitor 62
Cc1cc(C)n(-c2ccc(C(=O)Nc3ccc4c(c3)OCO4)cc2)n1	AmpC detergent inconclusive
NC(=O)c1ccc(NC(=O)C2CCN(S(=O)(=O)Cc3ccccc3)CC2)cc1	none (no result: AmpC inh no detg, NS1 function inh, Cycloheximide cs, Shiga inhibitor)
COc1ccc(C(=O)Nc2ccc(N3CCCC3)cc2)cc1	AmpC detergent inconclusive
CC1Sc2ccc(S(=O)(=O)N3CCC(C(=O)NCCc4ccccc4)CC3)cc2NC1=O (stereo not drawn)	Cycloheximide cs 15
CC(=O)N1N=C(c2ccccc2)CC1c1ccccc1 (stereo not drawn)	AmpC detergent inconclusive
